The entries come from a sample that favours hits as a whole.
Pf Dd2 growth: inhibitors of Plasmodium falciparum Dd2 growth; P. falciparum Dd2 growth, SYBR Green, 72 h; 120,000 compounds, 4.3% hits; AID 1347417; Potency, µM (series often up to 28.9 µM), without a hit: top-dose activity, negative = inhibition, usual class: inhibitors; active = well fitted inhibition curve with a large enough effect;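 note: plate controls were DMSO vehicle for no effect and reference drug for full effect; nearly all actives have a fitted effect of over 65% in size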
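Readout: SYBR Green fluorescence, 485 nm excitation, 535 nm emission, after ~16 h lysis at 37C. Before that, Dd2-infected red cells (2.5% hematocrit) grew 72 h with compound, 29 uM top final concentration.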
The depositor's hits bear a star; i = inactive; [ ] = dose if it differs, or a comment. Potency is the fitted concentration of half-maximal effect.

SMILES	Pf Dd2 growth
CCCCN(C)C(=O)c1c(C)oc2ccn(Cc3ccc(F)cc3)c(=O)c12	i
O=C(c1ccccn1)N1CCC(N2C(=O)C(O)C23CCCCC3)CC1 (stereo not given)	2.4%
O=C(Nc1ccccc1)N1CCC(Oc2ncccc2C(=O)N2CCCCC2)C1 (stereo not given)	-2.1%
NC(=O)[C@@H](Cc1ccccc1)NC(=O)C1=C[C@@H](NC(=O)c2ccc(F)c(Cl)c2)[C@@H](O)[C@H](O)C1	-18.0%
Cc1ccccc1CN1CCOc2cc([S+](=O)([O-])Nc3cccnc3)ccc2C1	i
CCc1ccc(NC(=O)Cn2c(=O)c(CNc3ccccc3)cc3cc(OC)c(OC)cc32)cc1	i
COCCOc1ccnc(-c2noc([C@@H]3CCCN3Cc3cccc(OC(F)(F)F)c3)n2)c1	-15.2%
Cn1ccc(CN2CCn3c(nn(-c4ccc(F)cc4F)c3=O)C2)n1	-1.9%
COc1ccc(NC(=O)c2nnn(CC(=O)Nc3cc(C)cc(C)c3)c2N)c(OC)c1	-9.8%
Cc1nn(C)cc1CN(C)CC1(O)CCCN(Cc2ccc(F)cc2)C1=O (stereo not given)	i
COc1ccc(-c2c(C)c3ccc(O)c(CN4CCCC4)c3oc2=O)cc1	3.16µM*
COC(=O)[C@@H](Cc1cccnc1)NC(=O)[C@H]1CN(C(=O)c2cccnc2)CCN1C(=O)C1CCCCC1	0.6%
Cc1ccc(Cn2c(SCc3ccc(C(=O)NCCc4ccccc4)cc3)nc3ccncc32)cc1	6.31µM*
COc1cc(=O)n2c(c1C(=O)Nc1ccc3c(c1)OCCO3)CCCC2	i
Cc1nc(-n2nc(C)c(Cc3ccc4c(c3)OCO4)c2C)sc1C(=O)Nc1ccc(Cl)cc1	-19.1%
O=C(CN1CCCc2nc(C3CC3)ncc2C1=O)NCc1cccnc1	32.6%
CC(=O)NCC(=O)N1Cc2ccccc2CC2(CCN(CC3CCOCC3)C2)C1 (stereo not given)	3.9%
COc1ccc(-c2noc(C(=O)O)c2[C@@H](C)NC(=O)Nc2ccccc2)cc1	12.6%[44.1 µM]
COCCOC1CCOC2(CCN(C(=O)Nc3ccccc3)CC2)C1 (stereo not given)	-23.2%
Cc1ccc(-n2nc3c(N4CCC(C(=O)NCCc5ccccc5)CC4)nnc(C)c3c2C)cc1	6.31µM*
Cc1c(Cl)cccc1NC(=O)C[C@H]1NC(=O)c2ccccc2NC1=O	-5.5%
Clc1ccc2nc(-c3ccc(Br)o3)c(Nc3ccc4c(c3)OCCO4)n2c1	i
O=C(O)c1cccc([S+](=O)([O-])N2CC(CNC(=O)c3ccccc3)C3(CN(c4ccccc4)C3)C2)c1 (stereo not given)	i
Cn1cccc1C(=O)N[C@H]1C[C@H]2C(=O)Nc3ccc(/C=C/c4ccccc4)cc3C(=O)N2C1	-36.3%
COc1ccc(NC(=O)c2ccc(-c3cccc(Cl)c3C)o2)cc1	9.6%
SMILES	Pf Dd2 growth
O=[S+]([O-])(c1ccncc1)c1nnn2c1nc(N1CCOCC1)c1ccccc12	-16.4%
COc1ccc2nc(C[C@@H]3C[C@@H](C(C)C)[C@H](CNC(=O)C4CCCCC4)C=C3C)[nH]c2c1	12.6µM*
Cc1ccc(-n2ncc(C(=O)N3CCCCC3)c2C2CCN(C(=O)OC(C)(C)C)CC2)cc1C	-4.7%
CCN1c2cc(C(=O)NCc3ccncc3)ccc2C(=O)N2CCCCC21 (stereo not given)	28.9%
COc1ccccc1NC(=O)Nc1cccc(-c2nnc3n2CCCC3)c1	i
O=C1NCCCCCCN(C(=O)c2ccoc2)[C@H]2C[C@H](c3nc(-c4cccnc4)no3)C[C@@H]12	i
CC(=O)c1cc(C(=O)N2CCC3(CC2)Nc2ccccc2NC3=O)[nH]n1	1.0%
COc1ccc2nc(C[C@@H]3C[C@@H](C(C)C)[C@H](CN4C(=O)C(C)=C(C)C4=O)C=C3C)[nH]c2c1	i
CCN1C(=O)CCN(C(C)=O)CC12CCOCC2	10.7%
O=C(O)C[C@@H]1CCN(C(=O)C(=O)O)C[C@@H]1CC1=NCCc2ccccc21	36.1%[44.1 µM]
COCCOc1ccc(C(=O)N[C@@H]2CNCCC[C@H]2O)cc1	48.5%[44.1 µM]
Cc1cnc(C(=O)NC2C[C@H]3CC[C@@H](C2)N3C(=O)CCc2c[nH]c3ccccc23)cn1 (stereo not given in full)	i
Cc1ccc(Cl)cc1N1CCN(C(=O)CCS(=O)(=O)c2cc(Br)cc3c2N(C(=O)C2CC2)CC3)CC1	10µM*
Cc1cc(C)c(CNC(=O)c2nc(-c3cnn(C)c3)cc3c2ccn3C)c(=O)[nH]1	i
COc1ccc2nc(N(Cc3cccnc3)C(=O)C3COc4ccccc4O3)sc2c1 (stereo not given)	i
COc1cccc(C(=O)N2CCC3(CC2)CC(OC)CCO3)c1 (stereo not given)	-16.4%
COc1ccc(C(=O)NC2CCN(c3ccc(C)cc3)C2=O)cc1F (stereo not given)	i
COCCN1C(=O)c2ccccc2C(C(=O)Nc2nc3ccccc3s2)C12CCCC2 (stereo not given)	6.31µM*
C[C@@H](NC(=O)N1CCOC[C@H]1c1ncc(-c2ccc(Cl)cc2)[nH]1)c1ccccc1	12.6µM*
O=C(c1cccc(-n2cnnc2)c1)N1CCCCCC1c1cccc(F)c1 (stereo not given)	-28.5%
Cc1nc(CN2CCN(C(=O)[C@H]3CC[C@@H](N)C3)CC2)cs1	22.3%
O=C(c1ccc2c(c1)CC(=O)N2Cc1ccccc1)N1CCN(C2CCCCC2)CC1	1.41µM*
COc1ccccc1CCC(=O)Nc1ccc(-c2nnc3n2CCCC3)cc1	i
Cc1sc2ccn(C)c(=O)c2c1C(=O)NCc1ccccc1Cl	i
Cc1ccc2nc(N3CCN(C(=O)C4CC4)CC3)sc2c1	33.2%
SMILES	Pf Dd2 growth
COc1ccc(NC(=O)[C@@H]2C[C@@H](c3ccc(F)cc3)N(Cc3ccccc3)C2)cc1OC	10µM*
CS(=O)(=O)N1CCCN(C(=O)C2CC2)c2ccccc21	5.4%
COc1cccc(C2=C(C(C)=O)Sc3nnc(C4CCCCC4)n3N2C(C)=O)c1	1.26µM*
O=C(c1ccc(Cl)cc1)N1CC2(CCN(Cc3c[nH]c4ccccc34)CC2)Cc2ccccc21	2.51µM*
O=C(NC1CCCC1)c1ccc(CSc2nc3cccnc3n2Cc2ccc(F)cc2)cc1	28.1%
COc1cccc([S+](=O)([O-])N2CCn3c(nn(-c4ccc(C(F)(F)F)cc4)c3=O)C2)c1	-2.3%
Cc1cc2nc3n(c(=O)c2n1CC(=O)Nc1ccc(Cl)cc1F)CCC3	i
CCN1CCN(CC(O)COc2cccc(CNCc3cnn(CC)c3)c2)CC1 (stereo not given)	0.4%
Cc1ccc(-n2ncc(C(=O)NCc3ccc4c(c3)OCO4)c2C2CCN(C(=O)OC(C)(C)C)CC2)cc1C	-12.9%
CCS(=O)(=O)Nc1ccc(C2(C(=O)NC3CCCC3)CCCCC2)cc1	-8.8%
COCCCNc1ccc2nnc(-c3ccc(C)cn3)n2n1	i
O=C(Nc1nccs1)c1ccc2c(c1)OCCN(c1cccc(OC(F)(F)F)c1)C2	-8.2%[44.1 µM]
Cc1cnc(CC2CCN(C(=O)CC3CCCC3)CC2)n1Cc1ccc(F)cc1	3.16µM*
O=S(=O)(Cc1ccccc1F)N1CCC(c2noc(-c3cccnc3)n2)C1 (stereo not given)	6.7%[5.79 µM]
CN(C)c1ccc(-c2nnnn2[C@H]2CO[C@H]3[C@@H]2OC[C@H]3OCc2ccccc2)cc1	i
CN(C)C1CCN(C(=O)C2(N(C)CCc3ccccc3)Cc3ccccc3C2)C1 (stereo not given)	5.01µM*

Source: PubChem BioAssay
